92 compounds from PubChem BioAssay AID1956 (SRMLSC, 2009) can be followed below.

SMILES strings stand for the structures. Values joined by “and” are separate entries in the source; they are usually repeats but may differ in a detail not shown here. Equal entries are not always repeated. Screen size: about 220,000 compounds; about 10 (0.005%) were called active. Cut-off read from the data, not from the text of the source: active = maximum fold increase above about 1.5; inconclusive = no clear call, values can overlap the other calls; inactive = below that; tested in PC3 cells. Only a sample is shown.

The test can be described thus: enhancers of HSV replication in host cells, fold increase, host cell viability (AID 1956). Conditions: HSV replication augmentation in cells; fold increase: measured here: primary screen fold increase 10 uM, at 10 µM, stronger effect = higher value; maximum fold increase: at 0.098 µM, stronger effect = higher value; viability: measured here: host cell viability series, at 25 µM, stronger effect = lower value.
Consider `CCOC(=O)c1nnn2c1nc(N1CCN(c3ccccc3)CC1)c1ccccc12`, for which the fold increase is 1.01 and the outcome was inactive.
For `CC1=C(N2CCN(c3ncccn3)CC2)CCC1=O`, in that order: 1.12 and “inactive”.
For `N#CCc1c(C#N)c(N)nc(N2CCCC2)c1C#N`, in that order: 0.85 and “inactive”.
For the compound `COc1ccc(-c2nc3c(s2)CCc2onc(-c4ccc(Br)cc4)c2-3)cc1`, the fold increase is 0.69 and the result was inactive.
As a reminder, the viability is a read-out of living cells in per cent, often relative to untreated cells. For the compound `C=CCSC(CC)(CC)C(N)=O`, the fold increase came out at 1.35, the maximum fold increase was 1.19 (inactive) and the viability turned out to be 104%.
Regarding `COCOc1cc(O)c(C(=O)/C=C/c2ccc(OCOC)c(OCOC)c2)c(OCOC)c1`, the fold increase came to 0.92 and the outcome was inactive.
For `O=C(NC1CCN(Cc2ccccc2)CC1)c1ccc(Oc2cc(Cl)cc(Cl)c2)o1`, in that order: 0.88 and “inactive”.
For `CN(C)/C=C(/C(=O)c1ccc(Cl)c(Cl)c1)c1nnnn1-c1ccccc1`, in that order: 1.22 and “inactive”.
For `COc1ccc2nc(NC(=O)NC3CCCCC3)sc2c1`, in that order: 0.94 and “inactive”.
On to `C=CCOC(=O)C1=C[C@H](c2ccc(Br)cc2)C[C@H](OCCCCO)O1`, for which the fold increase is 0.91 and the outcome was inactive.
For `O=C(CCl)Nc1ccc(Sc2ccc(NC(=O)CCl)cc2)cc1`, in that order: 0.77 and “inactive”.
Consider `CC(C)c1ccc(NC(=S)NC2CC3C=CC2C3)cc1` (stereo not given), for which the fold increase was determined as 0.94 and the result was inactive.
For `CCCNc1c(N)c(=O)c1=O`, in that order: 0.92 and “inactive”.
For the compound `CCCc1ccc(C(=O)[C@@H]2[C@@H](C(C)=O)N3c4ccc(F)cc4C=C[C@@H]3[C@@]23C(=O)Nc2ccccc23)cc1`, the fold increase was 1 and the result was inactive.
For `Nc1c(N(CCO)C(=O)C2CCCCC2)c(=O)[nH]c(=O)n1Cc1ccccc1`, in that order: 0.95 and “inactive”.
Regarding `CC1CC(=O)Nc2ccccc2N1S(=O)(=O)c1cccs1` (stereo not given), the fold increase was 1.03 and the result was inactive.
For `C=C1CCN([C@@H](Cc2ccccc2)C(=O)N2CCOCC2)S(=O)(=O)c2ccccc21`, in that order: 0.89 and “inactive”.
For `CC1CC(NC(=O)/C(C#N)=C/c2ccc[nH]2)CC(C)(C)C1` (stereo not given), in that order: 0.99 and “inactive”.
For `Cc1nn2c(NCCN(C)C)c3c(nc2c1-c1ccccc1)CCC3`, in that order: 0.77 and “inactive”.
In the case of `COc1ccccc1C1=CC(=O)CCC1`, the fold increase came out at 0.81 and the outcome was inactive.
For `COCCCn1c(-c2cccs2)nc2nc3ccccc3nc21`, in that order: 0.9 and “inactive”.
For `O=C(CCNc1n[nH]c(=O)[nH]c1=O)N/N=C\c1ccc(Br)cc1`, in that order: 1 and “inactive”.
For `CC1(C)CC(CNCCC(c2ccc(F)cc2)c2ccco2)CCO1` (stereo not given), in that order: 0.96 and “inactive”.
Regarding `COc1ccc(CCn2c(NN=C3CCCC3)nc3c2c(=O)[nH]c(=O)n3C)cc1`, the fold increase worked out at 0.93 and the result was inactive.
For `CSC1=NC2(C)CCCCC2C12C=CC(=O)C=C2` (stereo not given), in that order: 0.88 and “inactive”.
For `CCOC(=O)c1ccccc1NC(=O)c1c(N)n(C)c(=O)[nH]c1=O`, in that order: 0.6 and “inactive”.
For `Cc1ccc(-c2csc(NCCc3nc4cc(Cl)c(Cl)cc4n3CCOCCO)n2)cc1`, the fold increase stood at 0.88 and the outcome was inactive.
For `CN(C)S(=O)(=O)c1ccc(NC(=O)COC(=O)Cn2[nH]c(=O)c3ccccc3c2=O)cc1`, in that order: 0.93 and “inactive”.
On to `Nc1nc(Nc2ccccc2)nc(NCCO)c1[N+](=O)[O-]`, for which the fold increase amounted to 0.82 and the outcome was inactive.
For `C=CCSc1nnc2c(n1)-c1cccc3cccc-2c13`, in that order: 0.7 and “inactive”.
For `O=C1N[C@H](Cc2ccccc2)C(=O)N[C@H]1Cc1cn(S(=O)(=O)c2ccccc2)c2ccccc12`, in that order: 0.74 and “inactive”.
For `O=C(COc1ccccc1[N+](=O)[O-])N/N=C/c1ccc[nH]1`, in that order: 1 and “inactive”.
Regarding `Cc1ccc(N2C(=O)CC(Nc3cccc4ccccc34)C2=O)cc1` (stereo not given), the fold increase was found to be 0.96 and the outcome was inactive.
For `CC(=O)NC(=S)Nc1ccc(NC(=O)c2cccnc2)cc1`, the fold increase is 0.97 and the outcome was inactive.
For `COc1ccc(/C=N/n2nnnc2N)cc1OC`, in that order: 0.91 and “inactive”.
For the compound `Cc1ccc(/C=N/NC(=S)NC2CCCCC2)o1`, the fold increase was 0.99 and the result was inactive.
`O=C(O)C1CCN(C(=O)c2cc(F)cc3c2OCOC3)CC1`: the fold increase is 1.05 and the result was inactive.
For `C[C@H]1CC[C@]2(O[C@@H](CCO)C[C@@H](O)[C@@H]2O)O1`, in that order: 0.79 and “inactive”.
For `O=C(O)CCCCCCCCCC[n+]1ccccc1`, in that order: 0.88 and “inactive”.
For `COc1ccc2c(c1)CCNC2Cc1ccc(OC)c(O)c1` (stereo not given), in that order: 0.84 and “inactive”.
In the case of `O=C1c2ccccc2S(=O)(=O)c2cc(N3CCN(c4ccccn4)CC3)ccc21`, the fold increase is 0.92 and the result was inactive.
For `CCOC(=O)c1ccc(NC(=O)c2c(N)n(C)c(=O)[nH]c2=O)cc1`, in that order: 0.86 and “inactive”.
For `COC(=O)c1cc(NC(=O)c2cc(C(C)(C)C)nn2Cc2cccc(C)c2)ccc1N1CCOCC1`, the fold increase was found to be 0.93 and the result was inactive.
For `COc1ccc(-c2csc(NC3OC(=O)c4ccccc43)n2)cc1` (stereo not given), in that order: 0.65 and “inactive”.
With `O=C(O)Cc1csc(-c2cccc(Oc3ccccc3)c2)n1`, the fold increase is 1.01 and 0.89; the result was inactive.
As to `Cc1ccc(CNC(=O)c2ccc3c(c2)S(=O)(=O)c2ccccc2C3=O)cc1`, the fold increase was 0.82 and the outcome was inactive.
For `O=C(Cc1ccccc1)Nc1c(Cl)ccc2nsnc12`, in that order: 1.01 and “inactive”.
In the case of `COc1ccc(Cl)cc1CSc1ncn[nH]1`, the fold increase was 0.97 and the outcome was inactive.
Regarding `Cc1c(NC(=O)C(=O)N/N=C/c2cccs2)c(=O)n(-c2ccccc2)n1C`, the fold increase worked out at 0.92 and the outcome was inactive.
For `O=C(NC1CC1)C1=C[C@H](c2coc3ccccc3c2=O)C[C@H](OCCCCO)O1`, in that order: 0.73 and “inactive”.
For `CC(C)Cc1ccc(C(C)C(=N)N)cc1` (stereo not given), in that order: 0.92 and “inactive”.
For `CC(C)(C)n1nc(Cc2cccc3ccccc23)c(C#N)c1N`, in that order: 0.79 and “inactive”.
`Oc1ccc(-c2nnc(Nc3ccccc3)c3ccccc23)cc1`: the fold increase is 0.8 and the result was inactive.
For `CC1(C)CC(N2CCN(C(c3ccccc3)c3ccccc3)CC2)=CC(=[N+]2CCCCC2)C1`, in that order: 0.65 and “inactive”.
As for `C#CCOCCOCCOCCNc1nc(N2CCN(C(=O)C([C@@H](C)CC)n3cc(C(N)COC(=O)C(F)(F)F)nn3)CC2)nc(N2CCN(C(=O)[C@H](Cc3ccc(O)cc3)n3cc(C(N)[C@H](C)CC)nn3)CC2)n1` (stereo not given in full), the fold increase stood at 0.87 and the outcome was inactive.
For `C#CCNC(=O)[C@H](Cc1ccc(C(=O)c2ccccc2)cc1)NC(=O)OC(C)(C)C`, in that order: 0.7 and “inactive”.
For `COc1ccccc1-n1cn[nH]c1=S`, in that order: 0.88 and “inactive”.
For `O=C(O)CCn1c(O)c(C=C2N=c3ccccc3=N2)sc1=S`, in that order: 1.18 and “inactive”.
With `Cc1nc(Cl)c(C#N)c2c1CCCC2`, the fold increase worked out at 0.96 and the outcome was inactive.
For `O=c1[nH]snc1-c1c(Cl)cccc1Cl`, in that order: 0.9 and “inactive”.
For `C[C@@H](NC(=O)OC(C)(C)C)c1nnc(S(=O)(=O)Cc2ccccc2)o1`, in that order: 0.98 and “inactive”.
For `OCC[C@H]1C[C@H](O)[C@@H](O)[C@]2(CCCCO2)O1`, in that order: 0.79 and “inactive”.
In the case of `CCCCCCCCCCCCN1[C@@H](CC(C)=O)c2cc(F)cc(F)c2S1(=O)=O`, the fold increase came to 0.93 and the outcome was inactive.
Take `COc1ccc(CN2[C@@H](CC(=O)O)c3cc(F)ccc3S2(=O)=O)cc1`: the fold increase is 0.82 and the result was inactive.
For the compound `C=CCC(Nc1ccccc1)c1cccc(OC)c1OC` (stereo not given), the fold increase was found to be 0.99 and the outcome was inactive.
For `COc1ccc(CNC(=O)C2(CC3CC(c4ccccc4)=NO3)CCN(C(=O)c3cccc(O)c3)CC2)cc1` (stereo not given), in that order: 0.88 and “inactive”.
For `CC1CCN(Cc2nc(-c3ccc(Cl)cc3)no2)CC1`, in that order: 0.99 and “inactive”.
In the case of `NC(=O)NC(=O)CSc1nc2cc([N+](=O)[O-])ccc2n1-c1cccc(C(F)(F)F)c1`, the fold increase is 0.9 and the result was inactive.
For `COc1ccc(N2C(=O)C3C(C2=O)C(C(=O)c2ccccc2)N2CCCC32)cc1` (stereo not given), in that order: 1.02 and “inactive”.
As for `Cc1ccccc1NC(=O)Nc1ccccc1N1CCCCC1`, the fold increase worked out at 0.85 and the result was inactive.
For `CCCC[C@@H]1CN=C(N)N1CCc1cccc(F)c1`, in that order: 0.84 and “inactive”.
For the compound `C/C=C(/C)C(=O)O[C@@H]1c2cc3c(c4c2[C@@]2(CO4)C(=O)C(OC)=C(OC)C=C2C[C@@H](C)[C@H]1C)OCO3`, the fold increase is 0.75 and the outcome was inactive.
With `CC1Cc2ccccc2N1CC(=O)Nc1ccc(S(N)(=O)=O)cc1` (stereo not given), the fold increase was 1.03 and the outcome was inactive.
For `O=C(Nc1nnc(COc2ccccc2)s1)Nc1ccccc1F`, in that order: 0.9 and “inactive”.
For `COc1ccc(COCCN2CCN(S(=O)(=O)c3ccccc3)CCC2=O)cc1`, in that order: 0.895 and “inactive”.
In the case of `N/C(=N\OC(=O)CCn1cccc(C(F)(F)F)c1=O)c1ccc(OC(F)(F)F)cc1`, the fold increase was found to be 0.99 and the result was inactive.
For `C=CC(COCc1ccccc1)N(Cc1ccccc1)S(=O)(=O)c1ccccc1Br` (stereo not given), in that order: 1.29 and “inactive”.
For `Cc1cc(C(=O)NNS(=O)(=O)c2ccccc2C(F)(F)F)nn1C(C)(C)C`, in that order: 1 and “inactive”.
For `CC1(C)S[C@@H]2[C@H](N=CN3CCCCCC3)C(=O)N2[C@H]1C(=O)O`, in that order: 0.85 and “inactive”.
On to `CN(C)N=Nc1ccc2nc[nH]c2c1`, for which the fold increase is 1.29 and the result was inactive.
Take `O=C(O)C1CCN(c2ccc([N+](=O)[O-])cc2[N+](=O)[O-])CC1`: the fold increase worked out at 0.9 and the outcome was inactive.
For `CCOC(=O)c1ccc(NC(=O)c2nc[nH]c2C(=O)NCc2ccccc2)cc1`, in that order: 0.92 and “inactive”.
For `CC(C)(C)Oc1ccccc1Nc1nc(NCCO)nc(N2CCCC2)n1`, in that order: 0.69 and “inactive”.
For `CCOC(=O)C1Nc2ccc(C(F)(F)F)cc2C2C=CCC12` (stereo not given), in that order: 0.82 and “inactive”.
As to `O=[N+]([O-])c1ccc(N/N=C/c2ccccc2)cc1`, the fold increase came out at 1.08 and the result was inactive.
For `O=c1c2c3c(sc2n(CCN2CCCC2)c(=O)n1Cc1ccccc1)CCCCC3`, in that order: 0.84 and “inactive”.
For `Cc1ccc(NC(=O)/C(=C/c2ccc([N+](=O)[O-])cc2)NC(=O)c2ccccc2)cc1`, the fold increase is 0.83 and the outcome was inactive.
For `COc1ccc2[nH]c(=S)cc(C)c2c1`, in that order: 1.08 and “inactive”.
For `CCOC(=O)C1CCN(c2c(Nc3cc(C)cc(C)c3)c(=O)c2=O)CC1`, in that order: 0.95 and “inactive”.
Regarding `CC(NC(=S)Nc1ccccc1)C(c1cccs1)N1CCOCC1` (stereo not given), the fold increase was 1 and the outcome was inactive.
For `Cc1nc(-c2ccc(Cl)cc2)sc1C1(C)CC(c2ccc(Br)cc2)=NO1` (stereo not given), in that order: 0.87 and “inactive”.
For `CCOC(=O)/C=C/c1ccc(C(F)(F)F)cc1S(=O)(=O)NC(C)(C)C`, in that order: 0.67 and “inactive”.
